About 6,500 targets were measured; listed, in parts, are those with a hit and a random draw of the rest. About 2% of all pairs of compound and target were hits.
What follows are targets tested with COC(=O)C#Cc1ccccc1 [methyl 3-phenylpropiolate] (assay: log2 ratio of iodoacetamide-alkyne labeling of the cysteine site, DMSO over compound (competition); higher = stronger covalent engagement of the cysteine by the compound, active = 1 or more). Conditions: 500 µM; treatment time 1 h; system: HEK293T cell lysate.
Method in brief: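 HEK293T lysate (2 mg/mL) was treated with DMSO or electrophile (500 µM, 1 h, ambient temperature), then iodoacetamide alkyne (1 h), clicked to sCIP-TMT reagents, pooled, trypsin-digested overnight at 37 °C, streptavidin-enriched and acid-eluted. Peptides were run on Orbitrap Eclipse LC-MS/MS with FAIMS and quantified in FragPipe. The log2 competition ratio per cysteine is mean control-channel over mean compound-channel reporter intensity. Duplicate channels and three replicates were used, and cysteines quantified in only one replicate were excluded.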

Chain of UniProt Q96EP5 (Q96EP5 whole entry, looked up): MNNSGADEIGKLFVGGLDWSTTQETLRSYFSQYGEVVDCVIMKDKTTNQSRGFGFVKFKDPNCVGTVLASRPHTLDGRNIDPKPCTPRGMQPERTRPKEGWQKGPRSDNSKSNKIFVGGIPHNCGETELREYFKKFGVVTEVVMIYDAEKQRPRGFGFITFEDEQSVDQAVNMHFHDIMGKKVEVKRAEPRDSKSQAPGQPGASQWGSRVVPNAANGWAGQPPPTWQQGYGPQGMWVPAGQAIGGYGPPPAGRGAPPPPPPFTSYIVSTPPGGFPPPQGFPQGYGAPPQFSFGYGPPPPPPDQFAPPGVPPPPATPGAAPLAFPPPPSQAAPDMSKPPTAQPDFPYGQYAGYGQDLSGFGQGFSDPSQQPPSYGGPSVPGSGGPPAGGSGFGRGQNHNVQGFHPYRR
Chain of UniProt Q8IY81 (Q8IY81 whole entry, looked up): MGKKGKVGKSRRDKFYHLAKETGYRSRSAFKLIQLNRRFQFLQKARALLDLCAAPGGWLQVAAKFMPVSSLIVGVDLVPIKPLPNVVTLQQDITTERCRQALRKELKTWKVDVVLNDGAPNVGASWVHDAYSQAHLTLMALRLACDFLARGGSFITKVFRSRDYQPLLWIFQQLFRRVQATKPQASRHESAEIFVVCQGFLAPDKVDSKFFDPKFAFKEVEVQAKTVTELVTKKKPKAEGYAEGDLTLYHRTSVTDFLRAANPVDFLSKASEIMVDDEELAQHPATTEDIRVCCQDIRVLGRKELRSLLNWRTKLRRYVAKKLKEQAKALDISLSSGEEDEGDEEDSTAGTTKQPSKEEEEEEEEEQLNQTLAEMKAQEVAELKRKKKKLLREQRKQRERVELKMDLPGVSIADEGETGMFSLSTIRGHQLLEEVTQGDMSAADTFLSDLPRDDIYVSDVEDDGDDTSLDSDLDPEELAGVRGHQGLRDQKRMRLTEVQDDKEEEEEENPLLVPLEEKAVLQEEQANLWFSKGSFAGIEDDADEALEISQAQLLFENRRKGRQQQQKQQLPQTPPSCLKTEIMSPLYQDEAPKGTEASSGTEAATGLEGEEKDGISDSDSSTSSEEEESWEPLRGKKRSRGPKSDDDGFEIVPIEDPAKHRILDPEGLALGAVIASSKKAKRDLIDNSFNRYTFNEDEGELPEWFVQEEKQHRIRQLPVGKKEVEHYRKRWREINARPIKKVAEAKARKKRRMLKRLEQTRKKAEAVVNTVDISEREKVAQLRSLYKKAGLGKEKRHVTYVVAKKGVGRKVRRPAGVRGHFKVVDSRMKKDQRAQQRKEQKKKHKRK
Chain of UniProt Q8IWV7 (Q8IWV7 whole entry): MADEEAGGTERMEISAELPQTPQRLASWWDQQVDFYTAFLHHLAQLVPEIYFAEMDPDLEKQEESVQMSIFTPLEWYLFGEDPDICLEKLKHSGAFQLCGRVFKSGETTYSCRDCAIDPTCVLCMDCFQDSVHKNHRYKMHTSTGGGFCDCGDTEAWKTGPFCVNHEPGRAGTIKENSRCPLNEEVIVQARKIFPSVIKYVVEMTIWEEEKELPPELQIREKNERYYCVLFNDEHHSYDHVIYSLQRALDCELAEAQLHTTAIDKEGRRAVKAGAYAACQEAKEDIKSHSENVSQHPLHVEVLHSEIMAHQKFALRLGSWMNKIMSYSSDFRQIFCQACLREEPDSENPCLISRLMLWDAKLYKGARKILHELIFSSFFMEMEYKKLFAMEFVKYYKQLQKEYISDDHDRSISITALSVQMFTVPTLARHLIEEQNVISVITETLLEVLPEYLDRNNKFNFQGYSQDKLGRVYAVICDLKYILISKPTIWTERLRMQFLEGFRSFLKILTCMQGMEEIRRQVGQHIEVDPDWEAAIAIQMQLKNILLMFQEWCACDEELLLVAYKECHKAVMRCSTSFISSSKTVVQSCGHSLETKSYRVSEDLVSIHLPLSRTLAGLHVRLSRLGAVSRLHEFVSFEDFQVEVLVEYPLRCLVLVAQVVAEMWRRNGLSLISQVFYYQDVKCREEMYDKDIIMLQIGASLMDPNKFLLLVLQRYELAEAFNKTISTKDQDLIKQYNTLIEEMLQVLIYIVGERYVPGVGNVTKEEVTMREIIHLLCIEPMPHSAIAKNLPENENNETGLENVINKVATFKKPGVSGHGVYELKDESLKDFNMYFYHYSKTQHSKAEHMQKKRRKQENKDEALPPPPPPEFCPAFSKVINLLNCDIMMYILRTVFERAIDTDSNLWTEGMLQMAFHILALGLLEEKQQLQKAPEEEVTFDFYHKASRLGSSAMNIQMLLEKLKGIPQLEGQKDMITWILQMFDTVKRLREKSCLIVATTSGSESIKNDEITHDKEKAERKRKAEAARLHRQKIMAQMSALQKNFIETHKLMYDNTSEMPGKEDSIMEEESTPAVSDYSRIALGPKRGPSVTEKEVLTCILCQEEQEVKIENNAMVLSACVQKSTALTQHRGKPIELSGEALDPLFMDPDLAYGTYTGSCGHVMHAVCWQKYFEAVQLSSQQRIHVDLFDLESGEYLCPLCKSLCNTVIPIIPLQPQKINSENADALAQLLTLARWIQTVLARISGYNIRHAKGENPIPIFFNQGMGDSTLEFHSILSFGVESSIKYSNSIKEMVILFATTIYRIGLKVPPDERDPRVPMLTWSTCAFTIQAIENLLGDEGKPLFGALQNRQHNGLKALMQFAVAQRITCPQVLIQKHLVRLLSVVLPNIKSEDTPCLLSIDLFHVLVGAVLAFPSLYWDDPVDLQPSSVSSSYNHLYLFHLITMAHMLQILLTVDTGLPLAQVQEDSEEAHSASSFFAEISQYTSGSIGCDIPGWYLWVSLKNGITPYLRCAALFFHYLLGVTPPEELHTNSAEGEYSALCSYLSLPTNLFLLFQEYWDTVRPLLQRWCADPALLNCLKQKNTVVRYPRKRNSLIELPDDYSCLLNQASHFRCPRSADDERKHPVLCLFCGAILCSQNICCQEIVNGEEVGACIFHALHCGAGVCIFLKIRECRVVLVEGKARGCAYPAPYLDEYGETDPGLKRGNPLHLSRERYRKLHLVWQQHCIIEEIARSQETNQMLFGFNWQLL
Chain of UniProt Q92782 (Q92782 whole entry, looked up): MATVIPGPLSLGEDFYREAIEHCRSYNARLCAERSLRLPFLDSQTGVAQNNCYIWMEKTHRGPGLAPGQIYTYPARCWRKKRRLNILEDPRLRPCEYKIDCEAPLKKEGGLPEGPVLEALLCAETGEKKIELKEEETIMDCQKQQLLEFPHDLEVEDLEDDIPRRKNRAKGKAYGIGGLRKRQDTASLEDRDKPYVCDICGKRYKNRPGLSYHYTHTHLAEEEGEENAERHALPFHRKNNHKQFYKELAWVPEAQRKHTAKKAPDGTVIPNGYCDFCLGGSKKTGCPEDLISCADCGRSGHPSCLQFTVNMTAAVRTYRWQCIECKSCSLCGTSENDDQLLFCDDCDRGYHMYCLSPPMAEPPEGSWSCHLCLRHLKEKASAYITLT
Chain of UniProt Q8IWB7 (Q8IWB7 whole entry, looked up): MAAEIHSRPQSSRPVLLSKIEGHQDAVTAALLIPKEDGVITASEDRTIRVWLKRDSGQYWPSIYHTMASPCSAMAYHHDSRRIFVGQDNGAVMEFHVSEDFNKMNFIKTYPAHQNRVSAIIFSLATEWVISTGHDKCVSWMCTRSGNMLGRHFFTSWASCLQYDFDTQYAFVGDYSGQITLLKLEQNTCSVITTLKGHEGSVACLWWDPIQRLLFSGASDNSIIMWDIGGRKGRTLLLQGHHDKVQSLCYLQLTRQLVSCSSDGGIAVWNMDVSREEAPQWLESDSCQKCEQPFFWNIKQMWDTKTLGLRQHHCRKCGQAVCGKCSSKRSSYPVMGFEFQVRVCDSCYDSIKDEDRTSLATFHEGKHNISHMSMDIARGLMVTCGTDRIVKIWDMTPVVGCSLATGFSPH
Chain of UniProt Q8TAG9 (Q8TAG9 whole entry, looked up): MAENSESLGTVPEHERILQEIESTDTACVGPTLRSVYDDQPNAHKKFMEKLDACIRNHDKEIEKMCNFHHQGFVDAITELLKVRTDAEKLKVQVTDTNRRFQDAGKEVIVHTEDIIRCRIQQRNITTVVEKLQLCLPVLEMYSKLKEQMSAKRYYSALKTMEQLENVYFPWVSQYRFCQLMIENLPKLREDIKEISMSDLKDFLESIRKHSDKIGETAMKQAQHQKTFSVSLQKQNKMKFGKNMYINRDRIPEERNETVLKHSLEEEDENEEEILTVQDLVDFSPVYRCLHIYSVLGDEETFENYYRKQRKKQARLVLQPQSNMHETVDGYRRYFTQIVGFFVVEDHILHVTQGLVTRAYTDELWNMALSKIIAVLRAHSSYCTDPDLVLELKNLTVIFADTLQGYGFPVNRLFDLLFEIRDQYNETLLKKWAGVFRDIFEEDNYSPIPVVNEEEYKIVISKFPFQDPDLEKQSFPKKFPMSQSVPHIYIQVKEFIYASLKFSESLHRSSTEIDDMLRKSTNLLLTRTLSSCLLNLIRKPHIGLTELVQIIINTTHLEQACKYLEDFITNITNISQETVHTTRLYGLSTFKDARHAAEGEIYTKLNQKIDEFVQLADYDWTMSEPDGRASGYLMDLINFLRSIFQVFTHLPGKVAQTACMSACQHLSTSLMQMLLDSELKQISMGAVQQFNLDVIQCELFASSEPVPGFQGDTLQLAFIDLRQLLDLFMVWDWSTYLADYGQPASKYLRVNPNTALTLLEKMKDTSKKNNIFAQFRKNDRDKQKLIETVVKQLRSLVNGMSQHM
Chain of UniProt Q9BSH5 (Q9BSH5 whole entry, looked up): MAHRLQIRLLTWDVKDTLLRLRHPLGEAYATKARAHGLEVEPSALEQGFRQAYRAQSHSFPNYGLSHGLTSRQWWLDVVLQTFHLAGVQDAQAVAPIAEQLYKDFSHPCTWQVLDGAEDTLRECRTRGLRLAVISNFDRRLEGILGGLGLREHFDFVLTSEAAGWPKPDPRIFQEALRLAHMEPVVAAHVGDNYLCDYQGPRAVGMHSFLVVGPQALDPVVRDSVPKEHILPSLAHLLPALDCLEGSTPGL

log2 ratio of iodoacetamide-alkyne labeling, active:
NEK9 C25 (UniProt Q8TD19) 1.21, ACO2 C448 (UniProt Q99798) 1.71, UniProt Q5VSL9_C418 1.22, MASTL C285 (UniProt Q96GX5) 1.02, BEND3 C95 (UniProt Q5T5X7) 1.11, C15orf39 C367 (UniProt Q6ZRI6) 1.32, CCDC117 C81 (UniProt Q8IWD4) 1.66, CPPED1 C54 (UniProt Q9BRF8) 1.01

log2 ratio of iodoacetamide-alkyne labeling, inactive:
DPF1 C149 (UniProt Q92782) 0.289, UniProt Q7RTV0_C46 0.211, UBR1 C1603 (UniProt Q8IWV7) 0.433, LGMN C219 (UniProt Q99538) 0.865, UniProt Q8NFC6_C2164 0.286, MARC1 C273 (UniProt Q5VT66) 0.102, PYCR2 C262 (UniProt Q96C36) 0.538, UniProt Q86Y56_C173 0.779, DAZAP1 C39 (UniProt Q96EP5) 0.0955, DDX54 C73 (UniProt Q8TDD1) 0.301, WDFY1 C287 (UniProt Q8IWB7) 0.127, UniProt Q8WVB3_C244 0.59, INTS1 C1701 (UniProt Q8N201) -0.0332, SECISBP2 C719 (UniProt Q96T21) -0.258, UniProt Q96GD4_C234 0.62, ACD C406 (UniProt Q96AP0) 0.713, UniProt Q96HE7_C241 0.0793, UniProt Q69YQ0_C79 0.787, HDHD3 C243 (UniProt Q9BSH5) 0.16, SEC14L1 C258 (UniProt Q92503) 0.208, EXOC6 C28 (UniProt Q8TAG9) 0.489, UniProt Q8WZA9_C373 0.706, LARP1 C502 (UniProt Q6PKG0) 0.269, CAND1 C413 (UniProt Q86VP6) 0.304, FTSJ3 C197 (UniProt Q8IY81) 0.103, DIDO1 C455 (UniProt Q9BTC0) 0.67, CEP128 C915 (UniProt Q6ZU80) 0.335
